# Data: PubChem BioAssay (NCI)
# Compounds without any hit were thinned out: in the full panel of roughly 83,000, 20% have a hit.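 How to read the values: 0–100, growth inhibition (40 = 60% inhibited); 0, no net growth; -100 to 0, cell death (-40 = 40% of starting cells died; -100 = all dead).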 Unmarked numbers belong to inactive results. Activity calls are given as the source filed them. The calls were made as follows: active = growth percent below 10; inactive = the rest.
# What was measured:
# Assay in all cases: NCI-60 one-dose screen, 48 h (100 = growth as untreated, 0 = no growth, -100 = all killed)
# Settings in all cases: 10 µM unless noted
# NCI-H23 lung = test system: NCI-H23 lung
# NCI-H226 lung = test system: NCI-H226 lung
# NCI-H322M lung = test system: NCI-H322M lung
# HOP-62 NSCLC = test system: HOP-62 NSCLC
# NCI-H460 lung = test system: NCI-H460 lung
# HOP-92 NSCLC = test system: HOP-92 NSCLC
# NCI-H522 lung = test system: NCI-H522 lung
# A549/ATCC NSCLC = test system: A549/ATCC NSCLC
# 786-0 renal = test system: 786-0 renal
# COLO 205 colon = test system: COLO 205 colon
# DU-145 prostate = test system: DU-145 prostate
# K-562 leukemia = test system: K-562 leukemia
# MALME-3M melanoma = test system: MALME-3M melanoma
# MDA-MB-231 breast = test system: MDA-MB-231 breast
# RXF 393 renal = test system: RXF 393 renal
# SF-268 CNS = test system: SF-268 CNS
# SF-295 CNS = test system: SF-295 CNS
# SF-539 CNS = test system: SF-539 CNS
# UACC-257 melanoma = test system: UACC-257 melanoma
# M14 melanoma = test system: M14 melanoma
SMILES,growth (NCI-H23 lung),growth (NCI-H226 lung),growth (NCI-H322M lung),growth (HOP-62 NSCLC),growth (NCI-H460 lung),growth (HOP-92 NSCLC),growth (NCI-H522 lung),growth (A549/ATCC NSCLC),growth (786-0 renal),growth (COLO 205 colon),growth (DU-145 prostate),growth (K-562 leukemia),growth (MALME-3M melanoma),growth (MDA-MB-231 breast),growth (RXF 393 renal),growth (SF-268 CNS),growth (SF-295 CNS),growth (SF-539 CNS),growth (UACC-257 melanoma),growth (M14 melanoma)
Cc1nccc2c3ccc(OCc4cn(-c5ccc(Cl)cc5)nn4)cc3n(CCCc3ccccc3)c12,70.5%,-10.9% (active),50%,6.51% (active),14.4%,26.6%,46.6%,4.77% (active),-72.6% (active),-3.42% (active),27.6%,11.1%,-7.83% (active),27.4%,-2.27% (active),-5.93% (active),8.27% (active),-16.5% (active),-34.6% (active),-73.2% (active)
COc1ccc2c(/C=C3/C(=O)NC(=S)NC3C)cc(=O)oc2c1 (stereo not given),98.9%,96.7%,93.1%,92.8%,105%,93%,82.3%,88.9%,95.8%,101%,108%,98.1%,99.4%,103%,98.4%,89.4%,97.9%,101%,83.5%,109%
O=C(/C=C/c1ccc[nH]1)c1ccc(-n2ccc(C(F)(F)F)n2)cc1,90.1%,91.5%,72.4%,104%,99.1%,96.3%,-6.16% (active),50.6%,45.4%,122%,96.4%,68.1%,86%,22.7%,50%,34.2%,70.2%,14.3%,96.7%,94.5%
O=C1Nc2ccccc2/C1=N/c1nc(-c2ccc(Cl)cc2)cs1,75%,64.2%,92.6%,56%,67.7%,51.5%,50.1%,49.4%,75.6%,63.8%,75.3%,48.5%,81.4%,67.8%,64.7%,54.1%,81.5%,84.5%,48.9%,67.8%
C[C@H]1[C@H](C)CC[C@]2(CO)CC[C@]3(C)C(=CC[C@@H]4[C@@]5(C)Cc6c([nH]c7ccccc67)C(C)(C)[C@@H]5CC[C@]43C)[C@H]12,74.6%,76.9%,72.3%,89%,66.8%,101%,-12.7% (active),81%,76.1%,95.1%,71.1%,52.4%,46.9%,88.8%,84.1%,74.5%,81.2%,96%,108%,92.8%
N#CC1=C(N)Oc2c(ccc3ccccc23)C1c1ccc([N+](=O)[O-])cc1 (stereo not given),79.1%,66.7%,95.2%,73.3%,69.8%,93.4%,57.5%,73%,102%,105%,89.6%,21.4%,84.3%,61.4%,101%,79.6%,75.6%,87.8%,94.7%,67.8%
Nc1ccccc1NC(=O)c1ccc(CN2CCC/C(=C\c3cccc(Cl)c3)C2=O)cc1,21.1%,40%,40.8%,19%,7.66% (active),44.1%,-32% (active),33%,14.2%,-51.8% (active),8.37% (active),4.21% (active),63.7%,-2.78% (active),20.6%,3.92% (active),25.5%,5.47% (active),37.7%,24%
COc1ccc(/C(=C\c2ccccc2)C(=O)O)cc1OC,93.6%,83.5%,98%,2.18% (active),101%,97.9%,101%,102%,104%,100%,108%,134%,95.9%,89.1%,104%,103%,101%,103%,99.2%,98.3%
